Measurements published in PubChem BioAssay (NCATS).
Records with an inconclusive call do not appear. The source made the active and inactive calls. Calls follow the shape of the dose curve; as a rule, active = well fitted curve in the direction sought with a large enough effect; inconclusive = small, poorly fitted or top-dose-only effect, or another doubt; inactive = no such curve, though single readings can be large; an effect the other way counts as inactive or inconclusive.

Legend:
[1] = Cell Viability - H-4-II-E (AID 543); also: % is scaled to controls: 0 for no effect and ±100 for the full control effect; nearly all actives have a fitted effect of over 35% in size
Summary of the method: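 Rat hepatoma H-4-II-E cells (1500/well) were plated, incubated 5 hr at 37 °C, then exposed to compounds for 40 hr at 37 °C. Cellular ATP was read by CellTiter-Glo luminescence; AC50 came from Hill-equation fits of concentration-response data.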

[2] = Cell Viability - SH-SY5Y (AID 544); conditions: SH-SY5Y neuroblastoma cell viability; viability change, negative = cytotoxic: at 92.2 µM (top of the series); also: nearly all actives have a fitted effect of over 55% in size
Summary of the method: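 Human neuroblastoma SH-SY5Y cells (1500/well) in complete medium were exposed to compounds for 40 hr at 37 °C; intracellular ATP was then quantified by CellTiter-Glo luminescence after 20 min at room temperature. AC50 came from Hill-equation concentration-response fits.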

[3] = Cell Viability - Renal Proximal Tubule (AID 545); also: nearly all actives have a fitted effect of over 40% in size
Summary of the method: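 Luminescent ATP signal (CellTiter-Glo) served as the viability read-out after 40 hr compound exposure of freshly isolated rat proximal tubule cells at 37 °C. Concentration-dependent ATP loss was fitted with the Hill equation to give AC50.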

[4] = Cell Viability - Mesenchymal (AID 546);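 also: cells exposed to compound for 40 hours before reading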
Summary of the method: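 Human kidney mesenchymal cells from normal renal glomeruli, 1000 cells/well, rested 5 hr at 37 °C, then treated 40 hr at 37 °C in complete medium. Cellular ATP read by CellTiter-Glo luminescence; AC50 from Hill-equation fits.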

[5] = Cellular Toxicity (caspase-3) HepG2 (AID 654);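 also: cells exposed to compound for 16 hours before reading; 0% = DMSO alone and 100% = caspase signal from 100 µM tamoxifen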
Summary of the method: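 HepG2 cells (1500/well) in complete medium were treated with compounds for 16 hr at 37 °C. Caspase-3/7 activity was then read as luminescence from peptide-aminoluciferin cleavage. AC50 came from Hill fits, normalized to DMSO and 100 uM tamoxifen.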

[6] = Cellular Toxicity (caspase-3) Jurkat (AID 655); conditions: Jurkat caspase-3 activation, luminescence; caspase-3 activation: at 92.2 µM (top of the series), DMSO = 0%, tamoxifen = 100%;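 also: cells exposed to compound for 16 h at 37 °C before reading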
Summary of the method: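 5000 Jurkat cells/well; compound 16 hr, 37 °C; Caspase-Glo 3/7 added, 20 min RT; luminescence read. Norm: DMSO = 0%, tamoxifen 100 uM = 100%. AC50, Hill model.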

[7] = Cellular Toxicity (caspase-3) HUV-EC-C (AID 656)
Summary of the method: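 qHTS; HUV-EC-C, 1000 cells/well; 5 hr settle, 16 hr cmpd, 37°C; Caspase-Glo 3/7, 20 min RT; luminescence. Norm: DMSO = 0%, tamoxifen 100 uM = 100%. Hill-fit AC50.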

[8] = Cellular Toxicity (caspase-3) SHSY5Y (AID 657)
Summary of the method: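 qHTS, SH-SY5Y, 1500 cells/well, 5 h pre-incubation 37 °C; compound 16 h 37 °C; Caspase-Glo 3/7 1 h RT; luminescence. Norm.: DMSO = 0, 10 uM staurosporine = 100%. Hill fit → AC50.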

[9] = Cellular Toxicity (caspase-3) BJ (AID 658);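 also: 0% = DMSO basal and 100% = 10 µM staurosporine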
Summary of the method: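 BJ human foreskin fibroblasts, 1000 cells/well, treated 16 hours at 37 °C in complete medium; caspase 3/7 activity by Caspase-Glo luminescence after 1 hr at room temperature. Normalized to DMSO and 10 uM staurosporine; AC50 from Hill fits.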

[10] = Cellular Toxicity (caspase-3) MRC-5 (AID 659);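 also: 0% = DMSO basal and 100% = 10 µM staurosporine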
Summary of the method: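 MRC-5 human normal lung fibroblasts, 1500 cells/well, treated 16 h at 37 °C in complete medium. Caspase 3/7 measured by Caspase-Glo luminescence after 1 h at room temperature. Normalized to DMSO and 10 uM staurosporine; AC50 from Hill fit.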

[11] = Cellular Toxicity (caspase-3) Mesangial (AID 660); conditions: mesangial cells, normalized: DMSO 0%, 100 µM tamoxifen 100%; at 91.7 µM (top of the series)
Summary of the method: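 Human renal glomerular mesangial cells (1000/well) were treated with compounds for 16 h at 37 °C in complete medium, then caspase 3/7 activity was read by Caspase-Glo luminescence. Data were normalized to DMSO and 100 uM tamoxifen; AC50 from Hill fits.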

[12] = Cellular Toxicity (caspase-3) SK-N-SH (AID 661);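 also: 0% = DMSO basal and 100% = 10 µM staurosporine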
Summary of the method: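 SK-N-SH human neuroblastoma cells (1500/well) were treated with compounds for 16 hr at 37 °C in complete medium; caspase 3/7 activity was read by Caspase-Glo luminescence. AC50 came from Hill fits of data normalized to DMSO and 10 uM staurosporine.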

[13] = Cellular Toxicity (caspase-3) H-4-II-E (AID 663); conditions: H-4-II-E rat hepatoma, scaled: DMSO 0%, 100 µM tamoxifen 100%; at 92.2 µM (top of the series);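 also: cells exposed to compound for 16 hr before readout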
Summary of the method: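 Rat hepatoma H-4-II-E cells (1500/well) plated 5 hr, then exposed to compound titrations for 16 hr at 37 °C. Caspase-Glo 3/7 luminescence read after 20 min at RT; data normalized to DMSO and 100 uM tamoxifen, AC50 from Hill fits.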

[14] = Cellular Toxicity (caspase-3) Hek293 (AID 664); conditions: HEK293 caspase-3 activation, DMSO = 0%, 100 µM tamoxifen = 100%; at 92.2 µM (top of the series);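 also: cells exposed to compound for 16 h at 37 °C before readout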
Summary of the method: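 HEK293 cells were exposed to compounds in complete medium for 16 hr at 37 °C, then caspase-3/7 activity was read by Caspase-Glo 3/7 luminescence after 20 min at room temperature. Data normalized to DMSO and 100 uM tamoxifen; AC50 from Hill fits.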

[15] = Cellular Toxicity (caspase-3) N2a (AID 665);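 also: compound exposure lasted 16 h at 37 °C before readout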
Summary of the method: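 Mouse N2a neuroblastoma cells (1500/well) were treated with compounds for 16 h at 37 °C, then caspase-3/7 activity was read by Caspase-Glo luminescence after 1 h at room temperature. Data were normalized to DMSO and 10 uM staurosporine; AC50 from Hill fits.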

[16] = Cellular Toxicity (caspase-3) NIH 3T3 (AID 666);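 also: caspase signal read after 16 h compound exposure; 0% = DMSO basal and 100% = 100 µM tamoxifen stimulation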
Summary of the method: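 Mouse NIH 3T3 fibroblasts (1000 cells/well) were treated with compound for 16 hr at 37°C in complete medium; caspase-3/7 activity was read by Caspase-Glo luminescence. Normalized to DMSO and 100 uM tamoxifen; AC50 from Hill fits.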

[17] = Cellular Toxicity (caspase-3) Renal Proximal Tubule (AID 667); conditions: Potency: caspase-3 activation;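 also: cells exposed to compound for 16 hours at 37 °C before detection; 0% = DMSO basal and 100% = 10 µM staurosporine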
Summary of the method: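 AC50 derived by standard Hill fit of concentration-response data, normalized between DMSO basal and 10 uM staurosporine as 100% stimulation. Cells: primary rat kidney proximal tubule, 16 h treatment at 37 °C.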

[18] = Cell Viability - LYMP2-001 (AID 921);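 also: cells exposed to compound for 24 h at 37 °C; 0% = DMSO only and full inhibition = tetraoctylammonium bromide control wells; nearly all actives have a fitted effect of over 70% in size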
Summary of the method: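 Steps: seed 2500 lymphoblastoid cells/well; 5 hr, 37 C; add compound; 24 hr, 37 C; CellTiter-Glo reagent, 30 min room temperature; read luminescence. Concentration-response modeled by Hill equation for AC50.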

[19] = biological target: Cytochrome P450 3A4 (Homo sapiens) (UniProt P08684); assay: qHTS Assay for Inhibitors and Substrates of Cytochrome P450 3A4 (AID 884); also: % is scaled to controls: 0 for no effect and ±100 for the full control effect; nearly all actives have a fitted effect of over 50% in size
Chain of Cytochrome P450 3A4 (Homo sapiens) (P08684 whole entry, looked up): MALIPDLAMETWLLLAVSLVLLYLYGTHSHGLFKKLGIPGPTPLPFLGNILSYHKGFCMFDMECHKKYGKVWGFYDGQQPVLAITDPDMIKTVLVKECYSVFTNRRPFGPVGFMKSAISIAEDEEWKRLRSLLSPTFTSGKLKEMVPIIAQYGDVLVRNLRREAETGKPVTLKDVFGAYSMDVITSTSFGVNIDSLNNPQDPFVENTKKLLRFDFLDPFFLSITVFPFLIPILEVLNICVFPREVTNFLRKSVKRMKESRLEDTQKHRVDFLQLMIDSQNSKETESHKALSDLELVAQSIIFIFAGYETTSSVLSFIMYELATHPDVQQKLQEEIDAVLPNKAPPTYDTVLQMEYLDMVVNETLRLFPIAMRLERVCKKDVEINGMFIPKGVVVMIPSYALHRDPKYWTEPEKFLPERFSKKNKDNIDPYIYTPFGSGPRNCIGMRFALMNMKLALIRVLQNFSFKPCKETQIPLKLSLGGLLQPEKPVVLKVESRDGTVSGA
Summary of the method: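 20 nM human CYP3A4 with 25 uM Luciferin-PPXE (at KM) in 200 mM KPO4, preincubated 10 min with compound; NADPH regeneration started a 60 min RT reaction. Luciferin detected by luminescence, normalized to 57 uM ketoconazole as full inhibition.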

[20] = biological target: Cytochrome P450 3A4 (Homo sapiens) (UniProt P08684); assay: qHTS Assay for Activators of Cytochrome P450 3A4 (AID 885); also: nearly all actives have a fitted effect of over 65% in size
Summary of the method: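 Quantitative HTS format: compounds preincubated with 20nM human CYP3A4 and Luciferin-PPXE substrate at KM, reaction started by NADPH regeneration, stopped after 60 min, luciferase luminescence read 20 min later.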

O=[N+]([O-])c1ccc(Cl)cc1Cl
inactive: Potency [1] | Potency [2] | Potency [3] | Potency [4] | Potency [5] | caspase-3 activation [6] 1.63% | outcome [7] | outcome [8] | outcome [9] | outcome [10] | caspase-3 activation [11] 0.652% | outcome [12] | caspase-3 activation [13] 1.21% | caspase-3 activation [14] 1.91% | outcome [15] | outcome [16] | Potency [17] | Potency [18]

CCOCC(=O)O
inactive: Potency [1] | Potency [2] | Potency [3] | Potency [4] | Potency [5] | caspase-3 activation [6] -1.08% | outcome [7] | outcome [8] | outcome [9] | outcome [10] | outcome [12] | caspase-3 activation [13] 0.681% | caspase-3 activation [14] 1% | outcome [15] | outcome [16] | Potency [17] | Potency [19] | Potency [18]

CNC(=O)c1ccccc1
inactive: Potency [1] | Potency [2] | Potency [3] | Potency [4] | Potency [5] | caspase-3 activation [6] 0.307% | outcome [7] | outcome [8] | outcome [9] | outcome [10] | caspase-3 activation [11] 0.192% | caspase-3 activation [13] -1.03% | caspase-3 activation [14] -0.658% | outcome [15] | outcome [16] | Potency [17] | Potency [19] | Potency [18]

CCCCCCCCCCCCOCC1CO1 (stereo not drawn)
inactive: Potency [1] | Potency [2] | Potency [3] | Potency [4] | Potency [5] | caspase-3 activation [6] 3.67% | outcome [7] | outcome [8] | outcome [9] | outcome [10] | outcome [12] | caspase-3 activation [13] 3.02% | caspase-3 activation [14] 2.47% | outcome [15] | outcome [16] | Potency [17] | Potency [19] | Potency [18]

CCC(C)O (stereo not drawn)
inactive: Potency [1] | Potency [2] | Potency [3] | Potency [4] | Potency [5] | caspase-3 activation [6] 0.184% | outcome [7] | outcome [8] | outcome [9] | caspase-3 activation [11] 0.681% | outcome [12] | caspase-3 activation [13] 1.46% | caspase-3 activation [14] -1.23% | outcome [15] | outcome [16] | Potency [17] | Potency [19] | Potency [18]

Nc1ccc(Cl)cc1[N+](=O)[O-]
inactive: Potency [1] | Potency [2] | Potency [3] | Potency [4] | Potency [5] | caspase-3 activation [6] -0.00309% | outcome [7] | outcome [8] | outcome [9] | outcome [10] | outcome [12] | caspase-3 activation [13] -0.0414% | caspase-3 activation [14] 1.61% | outcome [15] | outcome [16] | Potency [17] | Potency [19] | Potency [18]

O=[N+]([O-])c1cc(C(F)(F)F)ccc1Cl
inactive: Potency [1] | Potency [2] | Potency [3] | Potency [4] | Potency [5] | caspase-3 activation [6] 0.364% | outcome [7] | outcome [8] | outcome [9] | outcome [10] | caspase-3 activation [11] -0.64% | outcome [12] | caspase-3 activation [13] 0.0893% | caspase-3 activation [14] -0.647% | outcome [15] | outcome [16] | Potency [17] | Potency [18]

Nc1cccc(N)c1
inactive: Potency [1] | Potency [2] | Potency [3] | Potency [4] | Potency [5] | caspase-3 activation [6] 0.427% | outcome [7] | outcome [8] | outcome [9] | outcome [10] | outcome [12] | caspase-3 activation [13] 0.606% | caspase-3 activation [14] -1.72% | outcome [15] | outcome [16] | Potency [17] | outcome [20] | Potency [18]

CCCCOCCOCCSC#N
inactive: Potency [1] | Potency [2] | Potency [3] | Potency [4] | Potency [5] | caspase-3 activation [6] 1.11% | outcome [7] | outcome [8] | outcome [9] | outcome [10] | caspase-3 activation [11] -0.616% | caspase-3 activation [13] 0.183% | caspase-3 activation [14] -2.09% | outcome [15] | outcome [16] | Potency [17] | Potency [19] | Potency [18]

CC(C=O)Cc1ccc(C(C)(C)C)cc1 (stereo not drawn)
inactive: Potency [1] | Potency [2] | Potency [3] | Potency [4] | Potency [5] | caspase-3 activation [6] 2.85% | outcome [7] | outcome [8] | outcome [9] | outcome [10] | caspase-3 activation [13] 0.297% | caspase-3 activation [14] -0.395% | outcome [15] | outcome [16] | Potency [17] | Potency [19] | Potency [18]

CCC(C)(C)OC
inactive: Potency [1] | Potency [2] | Potency [3] | Potency [4] | Potency [5] | caspase-3 activation [6] 1.32% | outcome [7] | outcome [8] | outcome [9] | outcome [10] | caspase-3 activation [11] -0.415% | outcome [12] | caspase-3 activation [13] 0.321% | caspase-3 activation [14] -1.93% | outcome [15] | outcome [16] | Potency [17] | Potency [18]

CC(=O)CCc1ccccc1
inactive: Potency [1] | Potency [2] | Potency [3] | Potency [4] | Potency [5] | caspase-3 activation [6] -1.19% | outcome [7] | outcome [8] | outcome [9] | outcome [10] | caspase-3 activation [11] -0.0155% | outcome [12] | caspase-3 activation [14] 0.352% | outcome [15] | outcome [16] | Potency [17] | Potency [19] | Potency [18]

O=C(O)c1cccc([N+](=O)[O-])c1
inactive: Potency [1] | Potency [2] | Potency [3] | Potency [4] | Potency [5] | caspase-3 activation [6] 0.351% | outcome [7] | outcome [8] | outcome [9] | outcome [10] | caspase-3 activation [11] -1.42% | caspase-3 activation [13] -0.0521% | caspase-3 activation [14] 2.38% | outcome [15] | outcome [16] | Potency [17] | Potency [19] | Potency [18]
